Screens as filed in PubChem.
GDH-TPI counter = inhibits GDH-TPI coupling enzymes, artifact for Mtb FBA screen. GDH-TPI coupled enzyme counterscreen, NADH absorbance. 1.2% of 360,000 active. inhibition, % at 4.8 µM; in the data active means inhibition above about 30%;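 further: 0% = DMSO wells and 100% = wells lacking the enzyme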
Rv3671c inh = inhibitors of M. tuberculosis serine protease Rv3671c | P9WHR9 | inhibition, % at 5.96 µM | 0.048% of 320,000 active | AID 2606; in the data active means inhibition above about 38%;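 further: extracellular domain of Rv3671c used as enzyme; 0% = enzyme with DMSO and 100% = no enzyme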
Target sequence (P9WHR9 whole entry, looked up, the tested form may be a part): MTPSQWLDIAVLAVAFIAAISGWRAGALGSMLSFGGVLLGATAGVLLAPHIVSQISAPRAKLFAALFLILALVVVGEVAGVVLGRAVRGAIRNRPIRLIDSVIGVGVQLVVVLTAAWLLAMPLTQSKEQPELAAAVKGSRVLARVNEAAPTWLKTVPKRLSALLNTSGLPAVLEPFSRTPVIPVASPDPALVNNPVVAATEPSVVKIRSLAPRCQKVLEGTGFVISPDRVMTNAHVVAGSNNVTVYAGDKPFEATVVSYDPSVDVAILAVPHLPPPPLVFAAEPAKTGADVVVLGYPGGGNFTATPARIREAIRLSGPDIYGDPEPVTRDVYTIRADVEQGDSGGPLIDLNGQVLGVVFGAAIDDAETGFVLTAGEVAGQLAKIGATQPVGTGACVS
Mtb FBA inh = inhibits M. tuberculosis FBA enzyme; P9WQA3; purified M. tuberculosis FBA, fluorescence read-out; inhibition, % at 1 µM; 2.3% of 360,000 active; AID 588726; in the data active means inhibition above about 27%;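 further: 0% = vehicle and 100% = reference inhibitor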
Mtb bLac sens = beta-lactam sensitization of Mtb H37Rv; 0.27% of 330,000 active; M. tuberculosis H37Rv growth with meropenem, percent inhibition; inhibition, % at 25 µM; call rule not given here;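 further: growth measured after seven days incubation then overnight dye step; 0% = bacteria only wells and 100% = bacteria with antibiotic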
RecA intein inh = inhibitors of M. tuberculosis RecA intein splicing | inhibition, % (test concentration not listed) | 0.75% of 290,000 active | AID 2221 | cell-free RecA intein splicing, fluorescence; in the data active means inhibition above about 30%;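 further: 0% = vehicle wells and 100% = reference inhibitor control wells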
Mtb UGM inh = Mtb UDP-galactopyranose mutase inhibition. P9WIQ1. purified UGM, fluorescence polarization probe displacement. inhibition, % at 10 µM. 0.06% of 320,000 active. AID 504406; in the data active means inhibition above about 10%, passing the limit was not always enough
The depositor's hits bear a star. Shown are actives, neighbours in structure and some others; about 4% of the full set was active somewhere.

Cc1c(/C=N/NC(=O)c2cc(Br)ccc2O)c(=O)n(C)c(=O)n1C was read as GDH-TPI counter 31*, Rv3671c inh -2, Mtb FBA inh 0, Mtb bLac sens 8, RecA intein inh -3 and Mtb UGM inh 0.
For C[N+]1(C2CCC3CCCC2C3O)CCCCC1 (stereo not drawn) the results were GDH-TPI counter 4, Rv3671c inh -3, Mtb FBA inh -3, Mtb bLac sens -2, RecA intein inh 0 and Mtb UGM inh -2.
N#CCCN(C(=O)COC(=O)CNS(=O)(=O)c1ccc2ccccc2c1)c1ccccc1 was read as GDH-TPI counter 3, Rv3671c inh -7, Mtb FBA inh -2, Mtb bLac sens -2 and Mtb UGM inh 1.
CNC(=O)N(O)C1N(/N=C/c2ccc(SC)cc2)C(=S)SC1(C)C (stereo not drawn) was read as GDH-TPI counter 36*, Rv3671c inh 0, Mtb FBA inh 0, Mtb bLac sens -3, RecA intein inh -15 and Mtb UGM inh 0.
COc1ccc(NC(=O)c2cc3c(-c4ccc(OC)c(OC)c4)nn(C)c3s2)cc1OC was read as GDH-TPI counter 38*, Rv3671c inh 26, Mtb FBA inh 2, Mtb bLac sens -6, RecA intein inh 5 and Mtb UGM inh 2.
Cc1ccc2nc(-c3ccc(NS(=O)(=O)c4ccccc4)cc3)sc2c1 was read as GDH-TPI counter 12, Rv3671c inh -20, Mtb FBA inh active, Mtb bLac sens -8, RecA intein inh -2 and Mtb UGM inh -1.
`COc1ccc(NC(=O)/C(=C\c2ccc(OC)c(OC)c2)NC(=O)c2ccco2)cc1` gave GDH-TPI counter 37*, Rv3671c inh -6, Mtb FBA inh 0, Mtb bLac sens -2, RecA intein inh 0 and Mtb UGM inh -2.
For COc1ccc(C(=O)c2sc(NC(C)C)nc2N)cc1OC the results were GDH-TPI counter 37*, Rv3671c inh -12, Mtb FBA inh -2, Mtb bLac sens 8 and Mtb UGM inh 0.
For Cc1c(C(=O)Nc2nnc(C3CC3)s2)oc2c(Cl)cccc12 the results were GDH-TPI counter 37*, Rv3671c inh -7, Mtb FBA inh 2, Mtb bLac sens -6, RecA intein inh -1 and Mtb UGM inh 1.
Screening O=c1[nH]cnc2nc(-c3ccc(N(CCCl)CCCl)cc3)[nH]c12 returned GDH-TPI counter 47*.
O=C1OCCN1C(=O)[C@H]1[C@H](c2ccccc2)C(c2ccccc2)=NN1c1ccc(Br)cc1 was read as GDH-TPI counter 16 and Mtb FBA inh 43*.
Screening O=c1oc(Nc2ccccc2F)nc2ccccc12 returned GDH-TPI counter 1, Rv3671c inh 6, Mtb FBA inh 20, Mtb bLac sens -9, RecA intein inh -6 and Mtb UGM inh 0.
`O=C(NCCCN1CCOCC1)c1cc2ccccc2cc1O` gave GDH-TPI counter -4, Rv3671c inh 4, Mtb FBA inh 2, Mtb bLac sens -5, RecA intein inh -20 and Mtb UGM inh 0.
Screening O=C(Nc1ccccc1Cl)NC1CCCCCCC1 returned GDH-TPI counter -2, Mtb FBA inh -1, Mtb bLac sens 7, RecA intein inh -1 and Mtb UGM inh 0.
For Cn1c2ccsc2c2ncn(Cc3ccccc3F)c(=O)c21 the results were GDH-TPI counter 7, Rv3671c inh 0, Mtb FBA inh active, Mtb bLac sens 3 and Mtb UGM inh 2.
O=c1n2c(c(O)n1C1CCCCC1)C(c1ccccc1)=Nc1ccccc1C2 was read as Mtb FBA inh 0.
`Cn1cccc1C(=O)OCc1ccc(C(C)(C)C)cc1` gave GDH-TPI counter 2, Rv3671c inh -10, Mtb FBA inh 1, Mtb bLac sens 1, RecA intein inh 4 and Mtb UGM inh -3.
Screening CN(Cc1ccccc1)C(=O)c1cccc(NC(=O)Cc2ccc(NC(=O)C3CCCN(C(=O)C4CCCCC4)C3)cc2)c1 (stereo not drawn) returned GDH-TPI counter 5 and Mtb FBA inh 0.
Screening COc1ccccc1N1CCN(C2CCCN(C(=O)CCC(C)=O)C2)CC1 (stereo not drawn) returned GDH-TPI counter -3, Rv3671c inh 11, Mtb FBA inh -2, Mtb bLac sens -2, RecA intein inh -2 and Mtb UGM inh -1.
For CN(C)c1nc(N)c([N+](=O)[O-])c(NCCO)n1 the results were GDH-TPI counter 51*, Rv3671c inh -3, Mtb FBA inh -2, Mtb bLac sens 7, RecA intein inh -6 and Mtb UGM inh -2.
`COc1ccc2c(c1)CC/C(=C\Nc1ccc3c(c1)OCO3)C2=O` gave GDH-TPI counter 8, Rv3671c inh -12, Mtb FBA inh -11, Mtb bLac sens -9 and Mtb UGM inh 1.
For CC(C)n1nnc(-c2ccc(OCc3ccccc3F)cc2)n1 the results were GDH-TPI counter 5, Rv3671c inh 1, Mtb FBA inh 1, Mtb bLac sens 0, RecA intein inh 9 and Mtb UGM inh 1.
COc1ccc(C(=O)NCCS(=O)(=O)N(C)Cc2ccccc2)cc1 was read as GDH-TPI counter -1, Rv3671c inh -3, Mtb FBA inh -2, Mtb bLac sens -11, RecA intein inh 2 and Mtb UGM inh -1.
Screening COCCCNC(=O)c1cc2c(=O)n3cccc(C)c3nc2n(C(C)C)c1=N returned GDH-TPI counter -1, Rv3671c inh -1, Mtb FBA inh active, Mtb bLac sens -4, RecA intein inh -408 and Mtb UGM inh 1.
Cc1ccc(/C=N\NC(=O)/C(=C\Nc2nccc(C)n2)NC(=O)c2ccccc2)cc1 was read as GDH-TPI counter 95*, Rv3671c inh -7, Mtb FBA inh -4, Mtb bLac sens -3, RecA intein inh 2 and Mtb UGM inh 2.
Screening O=C(N/N=C/c1c[nH]c2ccccc12)c1ccc(O)c(O)c1 returned GDH-TPI counter 36*, Rv3671c inh -3, Mtb FBA inh -1, Mtb bLac sens 2, RecA intein inh -6 and Mtb UGM inh 0.
Screening CCn1ccnc1CN(C)C(=O)c1ccc(OC2CCN(CCc3ccccc3)CC2)cc1 returned GDH-TPI counter 15, Rv3671c inh -8, Mtb FBA inh 0, Mtb bLac sens -3, RecA intein inh 1 and Mtb UGM inh 3.
`O=C(c1n[nH]c2ccccc12)N1CCN(S(=O)(=O)c2ccc(Cl)cc2)CC1` gave GDH-TPI counter 3, Rv3671c inh -14, Mtb FBA inh -1, Mtb bLac sens 8 and Mtb UGM inh 0.
Screening Fc1cc2nc(-c3ccncc3)[nH]c2cc1F returned GDH-TPI counter 1, Rv3671c inh 3, Mtb FBA inh 127*, Mtb bLac sens 5, RecA intein inh 0 and Mtb UGM inh 0.
